Data as given in the supplement of paper PMC10498489.
In all, about 2,300 compounds went through this assay and about 330 (14%) showed activity.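 How the source made its calls: active = median modified Z-score above 1.96; inactive = 1.96 or below.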 These entries were drawn from the full list.

The compounds below were run on HepG2 Srxn1-GFP reporter cells (+30 nM CDDO-Me) (assay: Srxn1-GFP intensity median modified Z-score relative to plate median; higher = stronger NRF2 / oxidative stress reporter activation, active = hit call of the paper). Settings: 10 µM; exposure time: 24h.
Method in brief: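 The per-plate modified Z-score of GFP intensity, taken as a median across replicates, is what each value represents. Three replicate plates of HepG2 Srxn1-GFP BAC reporter cells were exposed for 24 h to an NRF2 activator at 30 nM combined with compound at 10 μM (≤0.1% DMSO). Cytoplasmic GFP per cell was read from confocal images, excluding any with under 100 cells, and scaling used 1.4826 × median absolute deviation.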
For COC(=O)C1CC(OC(C)=O)C(=O)C2C1(C)CCC1C(=O)OC(c3ccoc3)CC12C (configuration not stated) [euspeclibcmpd1949], the “Srxn1-GFP intensity median modified Z-score” value was -0.455 (inactive). For CC1(C)C2CC(=O)[C@]3(C)C(CC[C@@]4(C)[C@H](c5ccoc5)OC(=O)C5OC543)[C@@]2(C)[C@@H](O)C[C@H]1O (some centres not stated) [euspeclibcmpd1573], the “Srxn1-GFP intensity median modified Z-score” value was -0.392 (inactive). For CC(=O)O[C@@H]1CC2C(C)(C)C(=O)C=C[C@]2(C)C2CC[C@]3(C)C(=CC(=O)O[C@H]3c3ccoc3)[C@@]21C (some centres not stated) [euspeclibcmpd1551], the “Srxn1-GFP intensity median modified Z-score” value was 38.8 (active). With CC(CC(C(N)=O)(c1ccccc1)c1ccccc1)N(C)C (configuration not stated) [euspeclibcmpd819] the “Srxn1-GFP intensity median modified Z-score” value was -0.42 (inactive). In the case of C[N+]12CC[C@@]34c5ccccc5N5C(=O)CC6OCC=C(C1)[C@H](CC32)[C@@H]6C54 (some centres not stated) [euspeclibcmpd1705], the “Srxn1-GFP intensity median modified Z-score” value is reported as -0.091 (inactive). COc1cc2c(cc1O)CCNC2C (configuration not stated) [euspeclibcmpd1467] was tested, and the “Srxn1-GFP intensity median modified Z-score” value was -0.387 (inactive). With CCOP(=S)(OCC)Oc1ccc2c(C)c(Cl)c(=O)oc2c1 [euspeclibcmpd1023] the “Srxn1-GFP intensity median modified Z-score” value was 1.02 (inactive). C[C@H]1O[C@H](O[C@H]2[C@H](O)[C@@H](O)[C@@H](O)[C@H](O)[C@@H]2O)[C@@H](N)C[C@@H]1N=C(N)C(=O)O [euspeclibcmpd1430] was tested, and the “Srxn1-GFP intensity median modified Z-score” value was -0.17 (inactive). With NCCc1cc(O)c(O)cc1O [euspeclibcmpd220] the “Srxn1-GFP intensity median modified Z-score” value was -0.288 (inactive). With CC[C@H]1C[N@]2CCC1C[C@@H]2[C@@H](O)c1ccnc2ccc(OC)cc12 [euspeclibcmpd2090] the “Srxn1-GFP intensity median modified Z-score” value was 0.772 (inactive). In the case of C[C@]12CCC3[C@@H](CC[C@@]45OC4C(=O)C(C#N)C[C@]35C)[C@H]1CC[C@@H]2O (some centres not stated) [euspeclibcmpd687], the “Srxn1-GFP intensity median modified Z-score” value is reported as -0.339 (inactive). For CCC(C)[C@H]1O[C@]2(C=C[C@@H]1C)C[C@@H]1C[C@@H](C/C=C(\C)[C@@H](OC3C[C@H](OC)C(O[C@H]4C[C@H](OC)[C@@H](O)[C@H](C)O4)[C@H](C)O3)[C@@H](C)/C=C/C=C3\CO[C@@H]4[C@H](O)C(C)=CC(C(=O)O1)[C@]34O)O2 (some centres not stated) [euspeclibcmpd1285], the “Srxn1-GFP intensity median modified Z-score” value was 16.3 (active). For CC(C)(O)C(Cl)(Cl)Cl [euspeclibcmpd1104], the “Srxn1-GFP intensity median modified Z-score” value was -0.138 (inactive). C=C[C@H]1C[N@]2CC[C@H]1C[C@@H]2[C@@H](OC(=O)OCC)c1ccnc2ccc(OC)cc12 [euspeclibcmpd1022] was tested, and the “Srxn1-GFP intensity median modified Z-score” value was -0.0707 (inactive). With CC=C(C)C(=O)O[C@H]1CC[C@@]2(C)[C@@H]3CC[C@H]4[C@]5(O)C[C@H](O)[C@@]6(O)[C@@H](CN7C[C@@H](C)CC[C@H]7[C@@]6(C)O)[C@]5(O)C[C@@]42O[C@]13O [euspeclibcmpd1469] the “Srxn1-GFP intensity median modified Z-score” value was 0.0522 (inactive). For Nc1[nH]c(=O)n2c1C2 [euspeclibcmpd933], the “Srxn1-GFP intensity median modified Z-score” value was 0.164 (inactive). With CS(=N)(=O)CCC(N)C(=O)O (configuration not stated) [euspeclibcmpd1752] the “Srxn1-GFP intensity median modified Z-score” value was -0.455 (inactive). C[C@H]1O[C@@H](O[C@H]2[C@@H](O)C[C@H](O[C@H]3[C@@H](O)C[C@H](O[C@H]4CC[C@]5(C)C6CC[C@]7(C)C(c8coc(O)c8)CC[C@]7(O)C6CC[C@@H]5C4)O[C@@H]3C)O[C@@H]2C)C[C@H](O)[C@@H]1O (some centres not stated) [euspeclibcmpd95] was tested, and the “Srxn1-GFP intensity median modified Z-score” value was -1.81 (inactive). With C[C@@H]1O[C@@H](O[C@H]2CC[C@]3(C=O)C4CC[C@]5(C)C(c6coc(O)c6)CC[C@]5(O)C4CC[C@]3(O)C2)[C@H](O)[C@H](O)[C@H]1O (some centres not stated) [euspeclibcmpd1374] the “Srxn1-GFP intensity median modified Z-score” value was 7.48 (active). For CC1OC(OC2C=C3CCC4C(CCC5(C)C(c6ccc(=O)oc6)CCC45O)C3(C)CC2)C(O)C(O)C1O (configuration not stated) [euspeclibcmpd1931], the “Srxn1-GFP intensity median modified Z-score” value was 2.81 (active). With CC1OC(OC2C(O)CC(OC3C(O)CC(OC4CCC5(C)C(CCC6C5CCC5(C)C(c7coc(O)c7)C(O)CC65O)C4)OC3C)OC2C)CC(O)C1O (configuration not stated) [euspeclibcmpd1936] the “Srxn1-GFP intensity median modified Z-score” value was 2.78 (active). In the case of C[C@H]1O[C@@H](O[C@H]2[C@@H](O)C[C@H](O[C@H]3[C@@H](O)C[C@H](O[C@H]4CC[C@]5(C)C6C[C@@H](O)[C@]7(C)C(c8coc(O)c8)CC[C@]7(O)C6CC[C@@H]5C4)O[C@@H]3C)O[C@@H]2C)C[C@H](O)[C@@H]1O (some centres not stated) [euspeclibcmpd96], the “Srxn1-GFP intensity median modified Z-score” value is reported as -1.88 (inactive). With C[C@@H]1O[C@@H](O[C@H]2C[C@@H](O)[C@]3(CO)C4C(CC[C@]3(O)C2)[C@@]2(O)CCC(c3coc(O)c3)[C@@]2(C)C[C@H]4O)[C@H](O)[C@H](O)[C@H]1O (some centres not stated) [euspeclibcmpd1207] the “Srxn1-GFP intensity median modified Z-score” value was -1.16 (inactive). CO[C@H]1[C@H](O)[C@@H](O[C@H]2CC[C@]3(C=O)C4CC[C@]5(C)C(c6coc(O)c6)CC[C@]5(O)C4CC[C@@H]3C2)O[C@@H](C)[C@@H]1O (some centres not stated) [euspeclibcmpd2165] was tested, and the “Srxn1-GFP intensity median modified Z-score” value was 3.39 (active). In the case of C[C@@]12C(c3coc(O)c3)CC[C@]1(O)C1CC[C@@H]3C[C@@H](O)CC[C@]3(C)C1C[C@H]2O (some centres not stated) [euspeclibcmpd2259], the “Srxn1-GFP intensity median modified Z-score” value is reported as -0.638 (inactive). With CNNC [euspeclibcmpd2278] the “Srxn1-GFP intensity median modified Z-score” value was -0.486 (inactive). For O=C(O)CCC1NCC2CC1CN1CCCCC21 (configuration not stated) [euspeclibcmpd2022], the “Srxn1-GFP intensity median modified Z-score” value was -0.148 (inactive).
